Measured values taken from PubChem BioAssay AID588742 (Southern Research Specialized Biocontainment Screening …, 2011).
The campaign covered roughly 1,800 compounds. About 410 (23%) were called active. The rule behind the calls is not given here. Only a sample is shown. Results with a measured potency or affinity are listed apart.

Assay: Vero cell cytotoxicity, cytotoxicity control for flavivirus capping enzyme inhibitors (AID 588742)
Conditions: Vero cells viability, cytotoxicity counter-screen; series mostly up to 40 µM; viability: at the top concentration
With `C=CCN=C1N[C@@H](c2cccc(C(F)(F)F)c2)C(C(=O)OC)=C(C)N1CC` the “viability” value was 96.3% (inactive). With `Cc1c(OC(=O)c2ccc([N+](=O)[O-])cc2)c2c(c[n+]1C)COC(C)(C)OC2` the “viability” value was 102% (inactive). In the case of `CCOC(=O)c1cc(-c2ccc(/C=C3/C(=O)NC(=O)C(C#N)=C3C)o2)ccc1Cl`, the “viability” value was 115% (inactive). In the case of `CCC(c1ccccc1)C(CC)c1cc(O)c(O)c(O)c1` (centres undefined), the “viability” value was 87.2% (inactive). With `N#CC1=C(N)C2=C(N3CCCCC3)CCCC2C1(C#N)C#N` (centres undefined) the “viability” value was 95.8% (inactive). In the case of `COc1ccc(C2Nc3cccc4cccc(c34)N2)cc1`, the “viability” value was 106% (inactive). In the case of `COc1ccc(-c2cc(-c3ccc(Cl)cc3)c(C#N)c(SCC(=O)O)n2)cc1`, the “viability” value was 82.6% (inactive). For `CCOC(=O)/C(C#N)=C/c1c(N2CCN(CC)CC2)nc2c(C)cccn2c1=O`, the “viability” value was 102% (inactive). With `CC(=O)N(C1=C(Cl)C(=O)c2ccccc2C1=O)c1ccc(C(=O)O)cc1` the “viability” value was 114% [at 20 µM] (inactive). For `COc1ccccc1N(O)C1CC(=O)N(c2ccc(F)cc2)C1=O` (centres undefined), the “viability” value was 105% (inactive). For `O=S(c1ccccc1O)S(=O)c1ccccc1O` (centres undefined), the “viability” value was 106% (inactive). With `Cc1cc(=O)n(CCc2ccccc2)c(O)c1C#N` the “viability” value was 105% (inactive). In the case of `CC1CC2=C(NC(=S)NC2c2ccccc2F)/C(=C/c2ccccc2F)C1` (centres undefined), the “viability” value was 85.3% (inactive). For `COc1ccc(N2C(=O)C(Cl)=C(N3CCOCC3)C2=O)cc1`, the “viability” value was 97.6% (inactive). In the case of `O=C1N=c2ccc(Br)cc2=C1c1sc(=S)n(NS(=O)(=O)c2ccccc2)c1O`, the “viability” value was 91.5% (inactive). In the case of `COC(=O)CN(c1ccccc1C)S(C)(=O)=O`, the “viability” value was 97% (inactive). With `COc1cccc(/C=C2\SC(=S)N(C(Cc3ccccc3)C(=O)O)C2=O)c1` (centres undefined) the “viability” value was 95.1% (inactive). With `COc1ccc(-c2csc(NC(=O)CSc3nc(C)nc4sc(C(=O)O)c(C)c34)n2)cc1` the “viability” value was 94.1% (inactive). For `Oc1ccc(/C=N/NC(=S)Nc2cccnc2)c(O)c1O`, the “viability” value was 92.2% (inactive). In the case of `CCSc1ncc(Cl)c(C(=O)N(Cc2ccc(N(C)C)cc2)C2CCS(=O)(=O)C2)n1` (centres undefined), the “viability” value was 93.8% (inactive). For `CCN(CCO)c1ccc(NC(=S)Nc2cccc(S(=O)(=O)N(C)C)c2)cc1`, the “viability” value was 95.5% (inactive). In the case of `COc1ccc(NC(=S)NNc2ccc(S(=O)(=O)Nc3ccccc3C(=O)O)cc2[N+](=O)[O-])cc1`, the “viability” value was 103% (inactive). In the case of `O=C1c2ccccc2C(=O)N1OS(=O)(=O)c1ccc(F)cc1`, the “viability” value was 101% (inactive). In the case of `CC(C)=CCC1=C(OCC(=O)O)C(=O)c2ccccc2C1=O`, the “viability” value was 92.7% (inactive). With `CN(C)NC(=S)Nc1ccc2nc(-c3ccccn3)c(-c3ccccn3)nc2c1` the “viability” value was 101% (inactive). With `CC(C)c1ccc(S(=O)(=O)c2n[nH]n3c2nc(=O)c2ccccc23)cc1` the “viability” value was 103% (inactive). In the case of `CC(C)c1ccc(S(=O)(=O)/N=C2\C=C(NS(=O)(=O)c3ccccc3)C(=O)c3ccccc32)cc1`, the “viability” value was 80% (inactive). For `Cc1ccc(C(C2C(=O)CC(C)(C)CC2=O)C2C(=O)CC(C)(C)CC2=O)s1`, the “viability” value was 93.8% (inactive). With `CC1=NN(c2ccc(Cl)c(C(=O)O)c2)C(=O)/C1=C\c1ccc(-c2ccc(C(=O)O)cc2)o1` the “viability” value was 100% (inactive). For `CC1=NN(c2ccc(C(=O)O)cc2)C(=O)/C1=C/c1ccc(-c2ccccc2F)o1`, the “viability” value was 101% (inactive). For `COc1ccc(N2C(=NC(=O)CCCc3ccccc3)SC3CS(=O)(=O)CC32)cc1` (centres undefined), the “viability” value was 103% (inactive). For `O=C1C(=Cc2cccn2-c2ccc(O)cc2)C(=O)c2ccccc21`, the “viability” value was 87.5% (inactive). In the case of `O=C1NC(=S)NC1=Cc1ccco1`, the “viability” value was 105% (inactive). In the case of `COC(=O)c1c(Cl)c2n3ccccc3c(C)c(-c3ccccc3)c-2c1C(=O)OC`, the “viability” value was 102% (inactive). With `COc1ccc(C(C2C(=O)CC(C)(C)CC2=O)C2C(=O)CC(C)(C)CC2=O)cc1CO` the “viability” value was 95.5% (inactive). For `Cc1ccc(CCCNC(=O)C2CCC(=O)N(Cc3cccc(F)c3)C2)cc1` (centres undefined), the “viability” value was 91.8% (inactive). With `CC(C)(C)OC(=O)N1CCN(C(=O)c2ncn(Cc3ccccc3)c2C(=O)N2CCN(C(=O)OC(C)(C)C)CC2)CC1` the “viability” value was 101% (inactive). For `CC1(C(=O)NNC(=O)c2ccc([N+](=O)[O-])cc2)CC1(Br)Br` (centres undefined), the “viability” value was 99.5% (inactive). With `O=C(O)COc1ccccc1C(Nc1ccccn1)c1cc(Cl)c2cccnc2c1O` (centres undefined) the “viability” value was 106% (inactive). In the case of `CC(=O)NC(c1ccco1)c1cc(Cl)c2ccccc2c1O` (centres undefined), the “viability” value was 102% (inactive). For `CCC(=O)NC(c1ccco1)c1cc(Cl)c2ccccc2c1O` (centres undefined), the “viability” value was 95.8% (inactive). With `COc1ccc(NC(=O)c2ccccn2)cc1OC` the “viability” value was 97.5% (inactive). In the case of `C=CCS/C(N)=N\N=C\c1cc(Br)cc([N+](=O)[O-])c1O`, the “viability” value was 90.7% (inactive). In the case of `COc1cccc(CNC(=O)CCc2nnc3ccc(NCCCN4CCCC4=O)nn23)c1`, the “viability” value was 96.2% (inactive). In the case of `CCOC(=O)C1Nc2ccccc2C2C(O)C(O)CC12` (centres undefined), the “viability” value was 88.7% (inactive). For `COC1C=COC2(C)Oc3c(C)c(O)c4c(O)c(c(CN5CCN(C)CC5)c(O)c4c3C2=O)NC(=O)C(C)=CC=CC(C)C(O)C(C)C(O)C(C)C(OC(C)=O)C1C` (centres undefined), the “viability” value was 99.8% (inactive). For `O=C(C1=C(O)C(=O)N(Cc2ccco2)C1c1cccnc1)c1cc2ccccc2o1` (centres undefined), the “viability” value was 112% (inactive). With `O=C(O)CN1C(=O)/C(=C\c2cccc(OCc3ccccc3F)c2)SC1=S` the “viability” value was 93% (inactive). For `COc1cc(NC(=O)CSc2ncnc3sc4c(c23)CCC(C)C4)c(C(=O)O)cc1OC` (centres undefined), the “viability” value was 104% (inactive).
